# Data taken from PubChem BioAssay (NCATS).
# Where “and” joins values, the source holds several entries; their conditions need not be identical. Identical values can stand only once. Records with an inconclusive call do not appear. Entries that show only a call come without a potency. Calls of active or inactive are those of the source. Unless noted, calls come from the whole dose curve; as a rule, active = well fitted curve in the direction sought with a large enough effect; inconclusive = small, poorly fitted or top-dose-only effect, or another doubt; inactive = no such curve, though single readings can be large; an effect the other way counts as inactive or inconclusive.
# Key:
# [1] = Cell Viability - LYMP2-015 (AID 971); note: nearly all actives have a fitted effect of over 55% in size
# How it was run: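 Acute toxicity was scored as a concentration-dependent drop in intracellular ATP in lymphoblastoid cells after 24 hr compound exposure in complete medium. Detection used CellTiter-Glo luciferase luminescence.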
# [2] = Cell Viability - LYMP2-017 (AID 972);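 note: series mostly up to about 92 µM; cells exposed to compound for 24 hours at 37 °C; nearly all actives have a fitted effect of over 55% in size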
# How it was run: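 Steps: plate 2500 lymphoblastoid cells per well; incubate 5 hr at 37 C; add compound across a concentration series and incubate 24 hr at 37 C; add CellTiter-Glo and read luminescence after 30 min at room temperature; fit Hill curves for AC50.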
# [3] = Cell Viability - LYMP2-019 (AID 973); note: nearly all actives have a fitted effect of over 55% in size
# How it was run: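 Cells plated at 2500/well and allowed 5 hr at 37 C before compound addition. After 24 hr incubation, CellTiter-Glo reagent was added, plates sat 30 min at room temperature, and luminescence was recorded.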
# [4] = Cell Viability - LYMP2-021 (AID 974);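 note: compound exposure lasts 24 hours at 37 °C; nearly all actives have a fitted effect of over 55% in size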
# How it was run: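 Concentration-response cytotoxicity in a human lymphoblastoid line: 24 hr treatment at 37 C in complete culture medium, tetraoctylammonium bromide as positive control, luminescent ATP quantitation as viability measure.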
# [5] = Cell Viability - LYMP2-023 (AID 975)
# How it was run: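 Concentration-dependent drop in intracellular ATP measures acute cytotoxicity in a human lymphoblastoid line treated for 24 hours in complete culture medium. AC50 values are taken from Hill-equation fits of qHTS data.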
# [6] = Cell Viability - LYMP2-025 (AID 976); note: series mostly up to about 92 µM
# How it was run: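 In qHTS format, LYMP2-025 lymphoblastoid cells in complete culture medium received compound for 24 hr; ATP-based CellTiter-Glo signal gave viability, with AC50 derived by Hill equation.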
# [7] = Cell Viability - LYMP2-002 (AID 977);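 note: series mostly up to about 92 µM; compound exposure lasted 24 h at 37 °C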
# How it was run: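 Cytotoxicity is scored as concentration-dependent loss of cellular ATP in a human lymphoblastoid line after 24 hr compound treatment at 37 C. AC50 is obtained by modelling concentration-response data with the Hill equation.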
# [8] = Cell Viability - LYMP2-007 (AID 979);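 note: cells exposed to compound for 24 h before reading; nearly all actives have a fitted effect of over 60% in size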
# How it was run: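 Acute toxicity is scored as a concentration-dependent fall in intracellular ATP in human lymphoblastoid cells treated 24 hr at 37 C, measured by luciferase luminescence; Hill-equation modelling yields AC50.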
# [9] = Cell Viability - LYMP2-008 (AID 980); note: nearly all actives have a fitted effect of over 60% in size
# How it was run: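 Acute cytotoxicity is scored as concentration-dependent loss of cellular ATP in a human lymphoblastoid line after 24 hr treatment at 37 C. ATP is quantified by luciferase luminescence.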
# [10] = Cell Viability - LYMP2-010 (AID 981)
# How it was run: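 Acute toxicity is scored as a concentration-dependent loss of cellular ATP in human lymphoblastoid cells after 24 hr compound exposure in complete medium. Tetraoctylammonium bromide is the positive control.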
# [11] = Cell Viability - LYMP2-014 (AID 983); note: series mostly up to about 92 µM; nearly all actives have a fitted effect of over 50% in size
# How it was run: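 Decrease in intracellular ATP after 24 hr treatment at 37 C, measured by luciferase luminescence, indicated cytotoxicity. Concentration-response data were fitted with the standard Hill equation to give AC50.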
# [12] = Cell Viability - LYMP2-016 (AID 984)
# How it was run: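 Human lymphoblastoid LYMP2-016 cells, 2500 per well, treated with compounds for 24 h at 37 C. Viability read as intracellular ATP by CellTiter-Glo luminescence after 30 min at room temperature; AC50 from Hill fits of concentration-response.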
# [13] = Cell Viability - LYMP2-018 (AID 985);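 note: compound exposure lasted 24 hr at 37 °C; nearly all actives have a fitted effect of over 50% in size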
# How it was run: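 Acute cytotoxicity is scored as a concentration-dependent drop in intracellular ATP after 24 hr exposure of the lymphoblastoid line in complete culture medium, measured by luciferase luminescence. Potency is expressed as AC50 from Hill modelling.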
# [14] = Cell Viability - LYMP2-020 (AID 986)
# How it was run: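 Acute cytotoxicity in a human lymphoblastoid line is scored as a concentration-dependent fall in cellular ATP after 24 hr at 37 C in complete medium. The positive control is tetraoctylammonium bromide, and potency is given as Hill-fit AC50.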
# [15] = Cell Viability - LYMP2-022 (AID 987); note: nearly all actives have a fitted effect of over 55% in size
# How it was run: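 Acute toxicity in a human lymphoblastoid line is scored as decreased intracellular ATP after 24 hr compound treatment at 37 C. ATP is measured by CellTiter-Glo luminescence; curves are fitted with the Hill equation to give AC50.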
# [16] = Cell Viability - LYMP2-024 (AID 988); note: nearly all actives have a fitted effect of over 60% in size
# How it was run: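 Acute toxicity is measured as concentration-dependent loss of intracellular ATP in a human lymphoblastoid line treated 24 hours at 37 C. Luciferase luminescence quantifies ATP; AC50 values come from standard Hill-equation modelling.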
# [17] = Cell Viability - LYMP2-026 (AID 989); note: nearly all actives have a fitted effect of over 50% in size
# How it was run: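 Concentration-dependent loss of intracellular ATP in human lymphoblastoid cells after 24 hr at 37 C, quantified by luciferase luminescence. AC50 derived from standard Hill equation.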
# [18] = Cell Viability - LYMP1-002 - Assay at 24 hr (AID 993)
# How it was run: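 qHTS, LYMP1-002 lymphoblastoid, 24 h cpd, 37 C, CellTiter-Glo ATP luminescence; AC50 via Hill eq.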
# [19] = Cell Viability - LYMP1-002 - Assay at 40 hr (AID 994); note: nearly all actives have a fitted effect of over 60% in size
# How it was run: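 Viability in the human lymphoblastoid line was measured as intracellular ATP via CellTiter-Glo after 40 hr compound exposure. Tetraoctylammonium bromide served as positive control.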
# [20] = target: Glucocorticoid receptor (Homo sapiens) (UniProt P04150); assay: qHTS assay for small molecule agonists of glucocorticoid receptor signaling (AID 588532; active = well fitted curve in the direction sought with a large enough effect in the signal ratio, with a control signal flat; the % refers to the signal ratio); settings: HeLa MMTV-bla, beta-lactamase ratio, agonist, 18 h; stronger effect = higher value; percent of dexamethasone control, DMSO zero
# How it was run: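 Using MMTV-bla HeLa cells in medium with 1% stripped FBS and 25 mM HEPES, compounds were titrated and incubated overnight-length (18 h). Beta-lactamase cleavage of CCF4 was quantified by dual-emission fluorescence.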
# [21] = qHTS assay for small molecule antagonists of retinoid X receptor alpha signaling (AID 588546; active = well fitted inhibition curve with a large enough effect in the signal ratio, with a control signal flat, not every such curve was filed as active; the % refers to the signal ratio;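 note: cells stimulated with 9-cis-retinoic acid as agonist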); settings: HEK293T RXRa-UAS-bla, beta-lactamase ratio, antagonist mode; measured here: W530 green channel, cytotoxicity proxy
# How it was run: (§1)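 Beta-lactamase reporter inhibition, read as CCF4 fluorescence ratio (ex 405, em 460/530 nm) after 2 h at RT. HEK293T UAS-bla cells, 2500/well, were stimulated with 9-cis-RA at 500 or 100 nM final alongside test compound for 18 h at 37 C.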
# [22] = target: Retinoic acid receptor RXR-alpha (Homo sapiens) (UniProt P19793); assay: as above; settings: HEK293T RXRa-UAS-bla, beta-lactamase ratio, antagonist mode
# How it was run: as §1
# [23] = qHTS assay for small molecule disruptors of the mitochondrial membrane potential - 1 hr assay (AID 651754; calls by dose curve; note: nearly all actives have a fitted effect of over 35% in size)
# How it was run: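 Steps: seed HepG2 cells and let attach overnight; pin-transfer compound or vehicle; incubate 1 hr at 37C; add Mito-MPS dye for 30 min; read two-channel fluorescence for monomer and aggregate forms.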
# [24] = target: Tumor necrosis factor (Homo sapiens) (UniProt P01375); assay: qHTS assay to identify small molecules that stimulate Tumor Necrosis Factor-alpha (TNF-alpha) secretion (AID 651757; active = well fitted curve in the direction sought with a large enough effect in the signal ratio; the % refers to the signal ratio)
# How it was run: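 Secreted TNF-alpha from compound-treated THP-1 cells (17 hrs, 37 C) was quantified with a homogeneous time-resolved fluorescence antibody assay.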
# [25] = qHTS assay for environmental chemicals that activate the Aryl hydrocarbon Receptor (AhR) signaling pathway (AID 651777); settings: 1A2-DRE human hepatoma cells, luciferase, 24 h; activation: stronger effect = higher value; note: nearly all actives have a fitted effect of over 15% in size
# How it was run: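 Reporter gene assay: hepatoma cells with DRE/CYP1A2-luciferase, 24 hr compound incubation at 37 C, 5% CO2, luminescence after One-Glo (30 min, RT).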
# [26] = target: Peroxisome proliferator-activated receptor alpha (Homo sapiens) (UniProt Q07869); assay: qHTS assay for small molecule agonists of the peroxisome proliferator-activated receptor alpha (PPARalpha) signaling pathway (AID 651778); settings: PathHunter PPARalpha complementation, chemiluminescence, 6 h; max response: stronger effect = higher value
# How it was run: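 Chemiluminescence from complemented enzyme reported PPARalpha activation in cells after 6 hr of compound treatment at 37 C. The detection reagent was incubated for 60 min at room temperature, and compounds were scored as agonists.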
# [27] = qHTS assay for small molecule antagonists of the retinoid-related orphan receptor gamma (ROR-gamma) signaling pathway - cell viability counter screen (AID 720652; active = well fitted curve in the direction sought with a large enough effect in the repeat runs; an effect the other way counts as inactive or inconclusive;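 note: CHO reporter cells with doxycycline-induced ROR-gamma expression; series mostly up to about 92 µM; compound exposure lasted 16 hr before ATP read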)
# How it was run: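 Cytotoxicity is quantified via intracellular ATP (CellTiter-Glo luminescence) in doxycycline-induced CHO ROR response element-luciferase reporter cells treated with compound for 16 hr at 37 C, 5% CO2.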
# [28] = qHTS assay for small molecule agonists of the antioxidant response element (ARE) signaling pathway measured by Nrf2-dependant transcriptional activity - cell viability counter screen (AID 720653; active = well fitted curve in the direction sought with a large enough effect in the repeat runs; an effect the other way counts as inactive or inconclusive); settings: ARE-bla HepG2 viability, CellTiter-Glo ATP luminescence, 16 h; max response: stronger effect = lower value
# How it was run: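 Cytotoxicity counter screen: intracellular ATP quantified by CellTiter-Glo luminescence in the same ARE-bla HepG2 plates, after 16 h compound exposure and a 2 h beta-lactamase substrate step.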
# [29] = qHTS assay for cell viability of HEK293 cells (AID 743288); settings: ATP luminescence (CellTiter-Glo), 18 h; max response: stronger effect = lower value; note: nearly all actives have a fitted effect of over 50% in size
# How it was run: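 Parental HEK293 cells, 2,000 per well, preincubated at least 5 h at 37 C, then exposed to compounds in DMSO for 18 h at 37 C. Viability by CellTiter-Glo ATP luminescence after 30 min at room temperature.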
# [30] = qHTS assay for cell viability of the p53RE-bla HCT-116 cell line (AID 743292)
# How it was run: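 ATP-based luminescence, 16 h compound exposure at 37 C, p53RE-bla HCT-116 cells at 4,000/well.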
# [31] = target: Rap guanine nucleotide exchange factor 3 (Homo sapiens) (UniProt O95398); assay: Confirmatory qHTS for agonist of cAMP-regulated guanine nucleotide exchange factor 3 (EPAC1) (AID 1645881);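 note: EPAC1 catalysed release of BODIPY-GDP from Rap1B seen as fluorescence loss; nearly all actives have a fitted effect of over 75% in size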
# [32] = target: Rap guanine nucleotide exchange factor 4 (Homo sapiens) (UniProt Q8WZA2); assay: Confirmatory qHTS for agonist of cAMP-regulated guanine nucleotide exchange factor 4 (EPAC2) (AID 1645884);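 note: nucleotide exchange releases bodipy-GDP from Rap1 and this lowers its fluorescence; nearly all actives have a fitted effect of over 65% in size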
# [33] = target: Rap guanine nucleotide exchange factor 3 (Homo sapiens) (UniProt O95398); assay: Counterscreen qHTS for antagonist of cAMP-regulated guanine nucleotide exchange factor 3 (EPAC1) (AID 1645888);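 note: fluorescence loss as bound BODIPY-GDP is released from Rap1B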
# How it was run: (§2)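 Rap1B-BODIPY-GDP 250 nM + GDP 50 uM; cpds 7-pt, final 9.74 nM–152 uM (activator mode) or from 7.32 nM upwards (inhibitor mode); RT; FI 480/540 nm at 5 and 30 min, then ± cAMP, reread.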
# [34] = target: Rap guanine nucleotide exchange factor 3 (Homo sapiens) (UniProt O95398); assay: Counterscreen qHTS for agonist of cAMP-regulated guanine nucleotide exchange factor 3 (EPAC1) (AID 1645889); note: nearly all actives have a fitted effect of over 40% in size
# How it was run: as §2
# [35] = target: Nuclear receptor subfamily 1 group I member 2 (Rattus norvegicus) (UniProt Q9R1A7); assay: qHTS assay for small molecule activators of the rat pregnane X receptor (rPXR) signaling pathway (AID 651751; call rule not given here); settings: rPXR reporter cells, luciferase (One-Glo), 24 h
# [36] = qHTS assay for small molecule activators of the human pregnane X receptor (PXR) signaling pathway (AID 720659; call rule not given here)
# Rap guanine nucleotide exchange factor 3 (Homo sapiens), sequence (O95398 whole entry, looked up): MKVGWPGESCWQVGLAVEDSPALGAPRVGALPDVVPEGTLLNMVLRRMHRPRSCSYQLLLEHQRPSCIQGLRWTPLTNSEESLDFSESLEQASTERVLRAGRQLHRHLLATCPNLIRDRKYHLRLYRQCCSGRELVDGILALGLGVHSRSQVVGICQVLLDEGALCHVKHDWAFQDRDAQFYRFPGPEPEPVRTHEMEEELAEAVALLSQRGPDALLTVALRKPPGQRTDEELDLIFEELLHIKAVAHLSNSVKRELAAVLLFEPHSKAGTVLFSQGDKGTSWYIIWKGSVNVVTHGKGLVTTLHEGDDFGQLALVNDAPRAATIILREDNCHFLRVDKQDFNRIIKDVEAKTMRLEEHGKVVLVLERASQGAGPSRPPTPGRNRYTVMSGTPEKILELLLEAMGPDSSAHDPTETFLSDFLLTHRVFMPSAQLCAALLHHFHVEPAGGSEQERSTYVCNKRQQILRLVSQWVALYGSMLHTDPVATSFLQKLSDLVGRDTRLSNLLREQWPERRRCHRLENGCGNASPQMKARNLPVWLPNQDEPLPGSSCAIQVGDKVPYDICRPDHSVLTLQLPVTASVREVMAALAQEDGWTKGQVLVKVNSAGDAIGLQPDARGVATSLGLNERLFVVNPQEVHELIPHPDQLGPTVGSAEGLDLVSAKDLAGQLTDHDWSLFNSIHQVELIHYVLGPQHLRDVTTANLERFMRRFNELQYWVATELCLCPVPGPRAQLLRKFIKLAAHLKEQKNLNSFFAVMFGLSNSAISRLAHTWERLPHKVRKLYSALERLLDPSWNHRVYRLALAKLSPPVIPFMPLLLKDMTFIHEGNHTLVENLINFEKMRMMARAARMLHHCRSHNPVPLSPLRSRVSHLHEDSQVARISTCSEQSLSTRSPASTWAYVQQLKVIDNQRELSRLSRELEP
# Glucocorticoid receptor (Homo sapiens), sequence (P04150 whole entry, looked up): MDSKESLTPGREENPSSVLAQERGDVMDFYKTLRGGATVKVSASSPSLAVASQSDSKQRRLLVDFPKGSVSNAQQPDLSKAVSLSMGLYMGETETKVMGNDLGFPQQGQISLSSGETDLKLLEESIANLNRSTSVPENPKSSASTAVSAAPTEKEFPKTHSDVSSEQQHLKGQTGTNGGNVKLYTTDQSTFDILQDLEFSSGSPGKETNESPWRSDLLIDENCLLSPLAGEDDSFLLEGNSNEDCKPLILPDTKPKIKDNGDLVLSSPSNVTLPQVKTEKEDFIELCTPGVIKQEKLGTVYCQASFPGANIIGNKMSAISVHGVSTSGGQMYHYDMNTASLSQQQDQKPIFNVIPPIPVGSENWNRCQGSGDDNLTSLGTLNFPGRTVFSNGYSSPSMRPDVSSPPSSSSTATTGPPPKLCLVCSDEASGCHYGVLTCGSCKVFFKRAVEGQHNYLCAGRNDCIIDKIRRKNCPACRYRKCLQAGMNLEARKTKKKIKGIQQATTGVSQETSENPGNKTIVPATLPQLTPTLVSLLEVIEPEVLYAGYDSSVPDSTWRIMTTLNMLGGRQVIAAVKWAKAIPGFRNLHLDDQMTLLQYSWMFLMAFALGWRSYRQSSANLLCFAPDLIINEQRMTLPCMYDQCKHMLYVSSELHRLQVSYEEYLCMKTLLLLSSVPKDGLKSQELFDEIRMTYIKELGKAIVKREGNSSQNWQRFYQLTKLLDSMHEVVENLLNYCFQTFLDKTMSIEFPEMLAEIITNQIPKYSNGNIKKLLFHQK
# Nuclear receptor subfamily 1 group I member 2 (Rattus norvegicus), sequence (Q9R1A7 whole entry, looked up): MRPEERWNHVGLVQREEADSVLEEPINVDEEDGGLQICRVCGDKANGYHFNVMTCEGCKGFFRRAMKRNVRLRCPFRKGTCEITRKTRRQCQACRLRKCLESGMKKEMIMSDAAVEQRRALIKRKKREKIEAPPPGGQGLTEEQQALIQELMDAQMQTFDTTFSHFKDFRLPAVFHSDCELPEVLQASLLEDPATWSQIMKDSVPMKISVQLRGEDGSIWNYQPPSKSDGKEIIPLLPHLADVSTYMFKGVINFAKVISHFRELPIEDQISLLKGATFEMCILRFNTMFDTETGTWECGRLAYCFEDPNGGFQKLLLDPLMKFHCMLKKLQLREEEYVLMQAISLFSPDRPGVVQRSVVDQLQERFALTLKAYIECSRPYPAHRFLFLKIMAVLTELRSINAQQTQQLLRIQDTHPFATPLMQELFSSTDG
# Retinoic acid receptor RXR-alpha (Homo sapiens), sequence (P19793 whole entry, looked up): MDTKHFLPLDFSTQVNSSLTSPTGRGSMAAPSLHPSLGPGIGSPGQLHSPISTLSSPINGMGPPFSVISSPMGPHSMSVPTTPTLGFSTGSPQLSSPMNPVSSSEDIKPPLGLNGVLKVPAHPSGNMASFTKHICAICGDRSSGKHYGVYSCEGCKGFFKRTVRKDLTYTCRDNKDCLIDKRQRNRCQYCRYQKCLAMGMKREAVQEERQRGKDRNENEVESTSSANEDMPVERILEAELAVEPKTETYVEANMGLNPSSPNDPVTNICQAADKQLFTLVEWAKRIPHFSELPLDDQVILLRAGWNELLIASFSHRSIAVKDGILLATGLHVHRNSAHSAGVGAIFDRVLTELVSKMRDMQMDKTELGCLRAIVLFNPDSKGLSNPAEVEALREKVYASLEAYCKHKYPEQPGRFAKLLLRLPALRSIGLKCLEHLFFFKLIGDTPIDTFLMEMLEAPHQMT
# Peroxisome proliferator-activated receptor alpha (Homo sapiens), sequence (Q07869 whole entry, looked up): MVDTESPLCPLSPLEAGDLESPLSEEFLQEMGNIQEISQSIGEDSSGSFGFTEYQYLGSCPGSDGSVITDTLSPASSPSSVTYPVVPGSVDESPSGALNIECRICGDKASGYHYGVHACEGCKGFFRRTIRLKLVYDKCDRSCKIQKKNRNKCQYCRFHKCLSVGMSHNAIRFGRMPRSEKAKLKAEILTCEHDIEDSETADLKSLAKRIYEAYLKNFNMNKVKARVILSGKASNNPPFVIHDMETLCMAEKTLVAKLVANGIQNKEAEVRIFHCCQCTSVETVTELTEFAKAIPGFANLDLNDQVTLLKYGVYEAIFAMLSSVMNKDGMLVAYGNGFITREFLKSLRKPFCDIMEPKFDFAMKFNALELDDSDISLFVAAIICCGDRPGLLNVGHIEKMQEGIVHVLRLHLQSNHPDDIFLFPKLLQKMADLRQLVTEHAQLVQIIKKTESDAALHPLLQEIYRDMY
# Tumor necrosis factor (Homo sapiens), sequence (P01375 whole entry, looked up): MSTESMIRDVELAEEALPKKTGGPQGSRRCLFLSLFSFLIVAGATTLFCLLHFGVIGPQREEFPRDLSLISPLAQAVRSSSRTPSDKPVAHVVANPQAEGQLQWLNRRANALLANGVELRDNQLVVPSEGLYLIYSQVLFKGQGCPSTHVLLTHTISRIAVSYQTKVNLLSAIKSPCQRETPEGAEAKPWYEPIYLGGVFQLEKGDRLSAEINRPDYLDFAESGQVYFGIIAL
# Rap guanine nucleotide exchange factor 4 (Homo sapiens), sequence (Q8WZA2 whole entry, looked up): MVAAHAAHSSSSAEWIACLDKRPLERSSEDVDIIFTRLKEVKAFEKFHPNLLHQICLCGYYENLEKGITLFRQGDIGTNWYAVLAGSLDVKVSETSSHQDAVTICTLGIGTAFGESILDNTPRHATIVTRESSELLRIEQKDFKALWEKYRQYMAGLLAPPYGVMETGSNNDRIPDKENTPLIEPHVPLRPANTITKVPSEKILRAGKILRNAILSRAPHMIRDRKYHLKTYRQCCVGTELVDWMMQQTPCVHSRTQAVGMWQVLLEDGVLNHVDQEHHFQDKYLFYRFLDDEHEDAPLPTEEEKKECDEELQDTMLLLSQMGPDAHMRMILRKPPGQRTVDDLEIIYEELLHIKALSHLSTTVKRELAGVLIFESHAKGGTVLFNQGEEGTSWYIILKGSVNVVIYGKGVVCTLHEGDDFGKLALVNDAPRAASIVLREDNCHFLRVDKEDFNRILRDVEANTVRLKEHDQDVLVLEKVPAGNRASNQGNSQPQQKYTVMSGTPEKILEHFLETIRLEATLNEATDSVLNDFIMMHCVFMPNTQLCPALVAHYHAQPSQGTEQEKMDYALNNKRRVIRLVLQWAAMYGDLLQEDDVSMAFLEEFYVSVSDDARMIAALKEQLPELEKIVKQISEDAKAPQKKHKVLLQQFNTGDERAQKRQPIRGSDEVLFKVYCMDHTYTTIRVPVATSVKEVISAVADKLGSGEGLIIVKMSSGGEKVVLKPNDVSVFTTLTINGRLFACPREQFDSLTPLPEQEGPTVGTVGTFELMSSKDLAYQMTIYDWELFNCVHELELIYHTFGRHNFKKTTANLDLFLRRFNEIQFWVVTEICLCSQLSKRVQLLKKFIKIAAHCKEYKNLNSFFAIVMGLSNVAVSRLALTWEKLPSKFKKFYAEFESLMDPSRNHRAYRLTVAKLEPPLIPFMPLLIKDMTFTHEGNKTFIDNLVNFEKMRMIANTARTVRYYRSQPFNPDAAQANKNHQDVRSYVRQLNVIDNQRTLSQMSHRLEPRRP
smiles,measurement,setting,value
C[C@H](CCC(=O)O)[C@H]1CC[C@H]2[C@@H]3CC[C@@H]4C[C@H](O)CC[C@]4(C)[C@H]3CC[C@]12C,Potency,[1],inactive
same,Potency,[2],inactive
same,Potency,[3],inactive
same,Potency,[4],inactive
same,Potency,[5],inactive
same,Potency,[6],inactive
same,Potency,[7],inactive
same,Potency,[8],inactive
same,Potency,[9],inactive
same,Potency,[10],inactive
same,Potency,[11],inactive
same,Potency,[12],inactive
same,Potency,[13],inactive
same,Potency,[14],inactive
same,Potency,[15],inactive
same,Potency,[16],inactive
same,Potency,[17],inactive
same,Potency,[18],inactive
same,Potency,[19],inactive
same,activation,[20],-9.27% (inactive) and -13.3% (inactive)
same,max response,[21],21.6% and 12.2%
same,max response,[22],-5.6% (inactive) and -21.5% (inactive)
same,Potency,[23],inactive
same,outcome,[24],inactive
same,activation,[25],1.31% (inactive) and 0.102% (inactive)
same,max response,[26],2.21% (inactive) and -0.262% (inactive)
same,Potency,[27],inactive
same,max response,[28],1.28% (inactive) and 4.08% (inactive)
same,max response,[29],-8.43% (inactive) and -9.1% (inactive)
same,Potency,[30],31.6 µM (active) and 35.5 µM (active)
same,Potency,[31],inactive
same,Potency,[32],inactive
same,Potency,[33],inactive
same,Potency,[34],inactive
same,max response,[35],6.51% (inactive) and -5.67% (inactive)
same,outcome,[36],inactive
